19 molecules from PubChem BioAssay (NCI) can be followed below.

This is part of a sample that, as a whole, favours compounds with a hit. Of some 79,000 tested, about 15% had one in any assay. Unmarked numbers belong to inactive results. Calls of active or inactive are those of the source. Rule as the data show it: active = growth inhibition above about 70%; inactive = the rest.

Experiment [1] in a line: NCI Yeast Anticancer Drug Screen. Data for the rad50 strain (AID 155).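 Also: 0% = growth of vehicle-only cultures of the same strain.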 The settings on record: S. cerevisiae rad50 strain growth inhibition; at 50.0 µM; hits give high values. In short, it runs like this: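 Growth of the mutant yeast was measured after compound exposure and referenced to vehicle-treated cultures.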
Experiment [2] is described as follows: NCI Yeast Anticancer Drug Screen. Data for the mec2-1 strain (AID 157). The settings on record: S. cerevisiae mec2-1 strain, at 50.0 µM, hits give high values. Summed up: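 Cells of the genetically defined mec2-1 yeast strain are incubated with test compound. Inhibition of growth is calculated against vehicle-treated controls.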
The nature of experiment [3]: NCI Yeast Anticancer Drug Screen. Data for the sgs1 mgt1 strain (AID 161).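 Also: 0% = growth of cultures given vehicle only.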 The settings on record: S. cerevisiae sgs1 mgt1 strain, at 50.0 µM, hits give high values. Summed up: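 Genetically altered yeast, compound exposure, growth inhibition relative to vehicle.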
The nature of experiment [4]: NCI Yeast Anticancer Drug Screen. Data for the cln2 rad14 strain (AID 165).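 Also: 0% = growth equal to vehicle treated cultures.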 To be noted: S. cerevisiae cln2 rad14 strain, at 50.0 µM, hits give high values. Summed up:
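The screen exposed genetically defined yeast (cln2 rad14) to test compounds and scored growth inhibition relative to vehicle-treated controls.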

Experiment [5] can be described thus: NCI Yeast Anticancer Drug Screen. Data for the bub3 strain (AID 167). The settings on record: S. cerevisiae bub3 mutant strain, at 50.0 µM, hits give high values. Summed up:
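Whole-cell yeast assay. The mutant strain was incubated with compounds, and growth inhibition was determined by comparison with vehicle-treated cells.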

Experiment [6] is described as follows: NCI Yeast Anticancer Drug Screen. Data for the mlh1 rad18 strain (AID 175). The settings on record: S. cerevisiae mlh1 rad18 strain growth inhibition; at 50.0 µM; hits give high values. Summed up: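 Compound-treated yeast growth, normalised to vehicle controls. Strain bears defined DNA repair mutations.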

Turning to `CCCCCC(/C=C/c1ncccc1OCCCCCC(=O)O)=N\NC1=NCCN1`, the growth inhibition in experiment [1] is 16.8%; in experiment [2], -17.6%; in experiment [3] it was -13.6%; in experiment [4], -25.4%; in experiment [5] it was -44.6%; in experiment [6], 11.7%.
With `Nc1ncnc2c1ncn2[C@@H]1C[C@H]1CO`, the growth inhibition is -39.6% in experiment [1]; 10.8% in experiment [2]; -23.6% in experiment [3]; 12.1% in experiment [4]; 20.6% in experiment [5]; -23.4% in experiment [6].
`Cc1cc(-c2cccc3ccccc23)c(C#N)c(=S)n1C1OC(CO)C(O)C(O)C1O` (centres undefined): the growth inhibition in experiment [1] is 14.1%; in experiment [2], 4.4%; in experiment [3], 47.4%; in experiment [4], 9.5%; in experiment [5], 15.8%; in experiment [6], 33.6%.
Turning to `CC(=O)OCC1OC(Nc2[nH]c(=O)n(C)c(=O)c2C(=O)CCl)C(OC(C)=O)C(OC(C)=O)C1OC(C)=O` (centres undefined), the growth inhibition was 5.15% in experiment [1]; 18.5% in experiment [2]; 2.45% in experiment [3]; -2.55% in experiment [4]; -3.8% in experiment [5]; -4.15% in experiment [6].
Take `Clc1cccc2c(SCCCCCSc3c4ccccc4nc4c(Cl)cccc34)c3ccccc3nc12`: the growth inhibition in experiment [1] is -3.45%; in experiment [2], -8.9%; in experiment [3], -22.4%; in experiment [4], -33.5%; in experiment [5] it was -23.9%; in experiment [6], -24.6%.
With `Cc1cc([O-])c([I+]c2ccccc2)c(=O)[nH]1`, the growth inhibition was 93.3% (active) in experiment [1]; 66.8% in experiment [2]; 97.8% (active) in experiment [3]; 95.6% (active) in experiment [4]; 95.5% (active) in experiment [5]; 90.2% (active) in experiment [6].
Take `CN(C)/C=C/C(=O)c1ccccc1`: the growth inhibition was 61.6% in experiment [1]; 30.1% in experiment [2]; 17.6% in experiment [3]; -16.4% in experiment [4]; 6.05% in experiment [5]; 8.95% in experiment [6].
With `Nc1nnc(Sc2n[nH]c(=O)[nH]c2=O)s1`, the growth inhibition is -8.8% in experiment [1]; -2.6% in experiment [2]; -14.3% in experiment [3]; -0.2% in experiment [4]; -4.9% in experiment [5]; -8.05% in experiment [6].
Consider `COC(=O)/C(=N\NC(C)(C)C)C(C(=O)OC)C(=O)C(=O)Nc1cc(Cl)ccc1Cl` (centres undefined), for which the growth inhibition in experiment [1] was 6.7%; in experiment [2], -0.25%; in experiment [3], -1.65%; in experiment [4] it was 1%; in experiment [5], -24.6%; in experiment [6], 8.55%.
For the molecule `O=C(Nc1ccc(Cl)cc1Cl)C1C(=O)C(=O)N(c2ccc(Cl)cc2Cl)C1=O` (centres undefined), the growth inhibition is 10.8% in experiment [1]; -10.1% in experiment [2]; -1.35% in experiment [3]; 26% in experiment [4]; 0.8% in experiment [5]; 14.4% in experiment [6].
`Cc1ccccc1NC(=O)CC#N`: the growth inhibition is 8.15% in experiment [1]; -12.3% in experiment [2]; 1.5% in experiment [3]; 3.85% in experiment [4]; -0.7% in experiment [5]; 2.2% in experiment [6].
`COc1cc(C=Nc2ccccc2)ccc1OC(=O)c1ccccc1`: the growth inhibition in experiment [1] was 15.8%; in experiment [2], 23.2%; in experiment [3], 17.6%; in experiment [4], 28.7%; in experiment [5] it was 16.9%; in experiment [6], 14.6%.
Consider `COC(=O)C(CC(=O)c1cc2c(cc1I)OCO2)Cc1cc(OC)c(OC)c(OC)c1I` (centres undefined), for which the growth inhibition is -22.9% in experiment [1]; -28.8% in experiment [2]; -29.8% in experiment [3]; -1.65% in experiment [4]; -2.45% in experiment [5]; -24.9% in experiment [6].
Take `CCCCc1c(OC)cc(O)c2c1C(=O)c1[nH]c(C(=O)O)c(O)c(=O)c1C2=O`: the growth inhibition is -16.6% in experiment [1]; -19.3% in experiment [2]; -13.9% in experiment [3]; -11.7% in experiment [4]; -10.9% in experiment [5]; -5.75% in experiment [6].
`COC(=O)c1nc(N)nc(C(=O)OC)c1C(=O)c1cccc([N+](=O)[O-])c1`: the growth inhibition was -11.1% in experiment [1]; -19.4% in experiment [2]; -33.2% in experiment [3]; 30.6% in experiment [4]; -21.7% in experiment [5]; -16.8% in experiment [6].
As to `CCNc1cc2oc(=O)cc(C)c2cc1C`, the growth inhibition in experiment [1] was -30.7%; in experiment [2], -22.5%; in experiment [3], -11.4%; in experiment [4], 8.05%; in experiment [5], -19%; in experiment [6], -28.2%.
For `CN1CN(C)C(c2ccncc2)=C1c1ccncc1`, the growth inhibition in experiment [1] is -36%; in experiment [2], -47.5%; in experiment [3] it was -29.9%; in experiment [4] it was -0.5%; in experiment [5] it was -58.3%; in experiment [6], -19.5%.
As to `CC1(C)[C@H]2Cc3c(ccc4c3C(=O)OC4=O)[C@@H]1C2`, the growth inhibition in experiment [1] was 6.75%; in experiment [2], -3.9%; in experiment [3] it was 0.35%; in experiment [4] it was -30.6%; in experiment [5], -17.4%; in experiment [6] it was 2.45%.
Regarding `CCN(CC)C1CS(=O)(=O)OC2=C1CSCC2` (centres undefined), the growth inhibition in experiment [1] was -2.4%; in experiment [2], 19.1%; in experiment [3] it was 11.3%; in experiment [4], 3.75%; in experiment [5] it was 4.35%; in experiment [6], -31.5%.
